Source: PubChem
USP17 block: inhibitors of human USP17 deubiquitinase. 47,000 tested, 6.5% active. inhibition, % at 50 µM. purified USP17, Ub-rhodamine cleavage fluorescence, 3 h
Target sequence (A8MUK1 whole entry, looked up): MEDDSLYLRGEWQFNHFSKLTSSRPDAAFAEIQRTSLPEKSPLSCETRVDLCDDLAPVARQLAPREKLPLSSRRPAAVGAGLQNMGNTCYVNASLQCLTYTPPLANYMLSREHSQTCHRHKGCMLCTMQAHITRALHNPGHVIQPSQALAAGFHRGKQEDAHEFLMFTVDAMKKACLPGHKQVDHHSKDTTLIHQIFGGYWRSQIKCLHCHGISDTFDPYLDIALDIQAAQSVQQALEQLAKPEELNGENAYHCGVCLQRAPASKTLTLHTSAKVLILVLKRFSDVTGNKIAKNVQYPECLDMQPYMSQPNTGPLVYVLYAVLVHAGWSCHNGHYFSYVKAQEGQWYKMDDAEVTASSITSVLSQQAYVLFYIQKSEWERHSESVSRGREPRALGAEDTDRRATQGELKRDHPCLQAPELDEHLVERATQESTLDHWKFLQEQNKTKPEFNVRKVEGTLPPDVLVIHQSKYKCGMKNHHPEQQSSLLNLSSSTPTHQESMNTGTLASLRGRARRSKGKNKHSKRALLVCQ
USP30 block: inhibitors of human USP30 deubiquitinase; purified USP30, Ub-rhodamine cleavage fluorescence; inhibition, % at 25 µM; 47,000 tested, 5.3% active
OTUD3 block: inhibitors of human OTUD3 deubiquitinase | purified OTUD3, Ub-rhodamine fluorescence, 2 h | inhibition, % at 25 µM | 47,000 tested, 0.7% active | AID 1645858, 2021 | OTU domain-containing protein 3 (Homo sapiens), Q5T2D3
USP28 inh: inhibitors of human USP28 deubiquitinase; Ubiquitin carboxyl-terminal hydrolase 28 (Homo sapiens), Q96RU2; purified USP28, Ub-rhodamine cleavage fluorescence, 30 min; inhibition, % at 25 µM; 47,000 tested, 3% active; AID 1645857, 2021
Numbers without * were called inactive; x = no result shown. Only some compounds are listed: those with a hit (about 12% of all), similar ones and a draw of the others. Cut-off read from the data, not from the text of the source: active = inhibition above about 30%; inactive = the rest.

SMILES | USP17 block | USP30 block | OTUD3 block | USP28 inh
COc1ccc(NC(=O)C2CCCN(S(=O)(=O)N3CCC(C)CC3)C2)cc1 (stereo unspecified) | 38* | 16 | 0 | 0
CCOc1ccc(-n2cc(C(=O)Nc3cnc4ccccc4c3)nn2)cc1 | 43* | -10 | -4 | -4
COCCNC(=O)C1c2ccccc2C(=O)N(Cc2ccccc2)C12CCCC2 (stereo unspecified) | -1 | 32* | 8 | 12
CC1(C)CC(=O)C2(Cc3cc([N+](=O)[O-])ccc3N3CCCC32)C(=O)C1 (stereo unspecified) | 36* | -22 | -11 | -8
COc1ccc(CCNC(=O)c2ccc(Cn3c(=O)c4ccccc4n(CC(=O)Nc4cc(C)[nH]n4)c3=O)cc2)cc1OC | 66* | 65* | 8 | 9
COc1cc(C(=O)Nc2ccc(-c3csc(C)n3)cc2)cc(OC)c1OC | -9 | -32 | -8 | 78*
Cc1cc(N2CCCCC2)nc2ccc(NC(=O)c3ccncc3)cc12 | -7 | -33 | -24 | 38*
O=c1[nH]c(C2CCN(S(=O)(=O)c3ccc(S(=O)(=O)NC4CC4)cc3)CC2)nc2c1nnn2Cc1ccc(F)cc1 | x | 42* | -1 | 21
O=[N+]([O-])c1ccc(Cc2nnc(-c3ccccc3Cl)o2)cc1 | 35* | 1 | 4 | 48*
CCOc1ccc(N2C(=O)N(CC(=O)c3ccc(F)cc3)c3ccccc3S2(=O)=O)cc1 | 13 | 13 | 7 | 14
CCCCCCCC/C=C\CCCCCCCC(=O)O | 22 | 17 | -2 | 2
O=S(=O)(Nc1ccc(N2CCCCC2)cc1)c1cccc(F)c1 | -12 | -28 | -11 | -6
O=C(O)c1cn2c3c(cccc3c1=O)CCC2 | 5 | 3 | -5 | 3
COc1ccc(OCC(=O)NCCC2=CCCCC2)c([N+](=O)[O-])c1 | -2 | 10 | 8 | 1
O=C1CC(C(=O)Nc2ccccc2F)n2nc(-c3ccccc3)cc2N1 (stereo unspecified) | 78* | 15 | 2 | 56*
O=C1NC2(CCN(C(=O)CSc3ccncc3)CC2)Nc2ccccc21 | 12 | 5 | 4 | 2
O=C(O)c1cccc2oc(-c3cccc4oc(-c5ccccc5O)nc34)nc12 | 46* | -2 | 15 | 22
Cc1ccc(C(=O)CCC(=O)NCc2ccccc2Cl)cc1 | 11 | 0 | 11 | 6
COc1ccc(-n2nc3c(c2NC(=O)/C=C\c2ccccc2)CS(=O)(=O)C3)cc1 | -10 | -10 | -11 | -9
COc1cccc(-c2cn3c(-c4ccccc4)c(-c4ccccc4)nc3n2-c2ccccc2)c1 | 22 | -7 | -4 | -9
CN1C(=O)Cc2cc(S(=O)(=O)N3CCC(c4ccncc4)CC3)ccc21 | 39* | 22 | -16 | -12
COc1ccc(OCc2nc(-c3ccc(N4CCCCCC4)nc3)no2)cc1 | 5 | -254 | -38 | -16
CC(C)(C)C(=O)N1CCCC(c2cncc(N3CC4(CCCCC4)OC3=O)n2)C1 (stereo unspecified) | 18 | 45* | 21 | 25
Cc1cccc(Nc2cc(C)nc(C3CCCN(C(=O)CN)C3)n2)n1 (stereo unspecified) | 1 | 0 | 2 | 5
O=C(Nc1cccc(F)c1)C1CCCN(S(=O)(=O)N2CCCCCC2)C1 (stereo unspecified) | 53* | 26 | 18 | 10
SMILES | USP17 block | USP30 block | OTUD3 block | USP28 inh
CN(Cc1ccccc1)C(=O)c1ccc(CNS(=O)(=O)c2ccc(F)cc2)cc1 | 3 | 21 | 5 | 9
COc1cccc(NC(=O)NC2CCN(c3ccccc3)C2=O)c1 (stereo unspecified) | 9 | 15 | 7 | 6
N#Cc1cc(-c2ccccc2)oc1NC(=O)c1cccc(Cl)c1Cl | 13 | -48 | -13 | -13
COCCn1ccc2nc(C)c(C(=O)NCc3ccccc3)cc2c1=O | 17 | 16 | 11 | 7
O=C1c2cccc(OCc3ccc(Cl)cc3)c2CCN1Cc1cccnc1 | 18 | 32* | -2 | 23
Cc1nc(N2CCC(C)CC2)nc2c1C(=O)CC(c1ccco1)C2 (stereo unspecified) | 28 | 0 | 6 | 17
O=C(NC(Cc1ccccc1)c1nc2ccccc2[nH]1)c1cc(=O)[nH]c2ccccc12 (stereo unspecified) | 61* | 56* | -2 | 17
CN(C)S(=O)(=O)c1ccc(C(=O)Nc2cccc(-c3nncn3C)c2)cc1 | 0 | 1 | 0 | 0
CC(OC(=O)c1ccc2c(c1)OCO2)C(=O)NCC1CCCCC1 (stereo unspecified) | 54* | 54* | 17 | 27
Cc1nc(NCc2ccccc2)ncc1C(=O)NCc1ccc2c(c1)OCO2 | 3 | -238 | -63 | -10
CNC(=O)C1(c2cnccn2)CCCN1C(=O)c1ccc(Cl)cc1 (stereo unspecified) | 0 | -5 | 0 | 0
COc1cc(OC)cc(-n2c(=O)c3sccc3n(CC(=O)c3ccc(F)cc3)c2=O)c1 | 20 | 56* | 9 | 10
CC(=O)c1ccc(NC(=O)Cn2cc(-c3ccccc3)c3ncn(C4CC4)c(=O)c32)cc1 | -6 | -68 | -9 | -14
Cc1ccn2cc(CCNS(=O)(=O)c3cc([N+](=O)[O-])ccc3C)nc2c1 | x | 21 | 10 | 3
CC(C)CC(=O)N1C[C@H]2C[C@H]3[C@](C1)(CN(Cc1cccnc1)S3(=O)=O)O2 | -14 | 9 | -3 | -7
COc1ccccc1-c1nc(-c2nnn(Cc3cccc(F)c3)c2C)no1 | 14 | 22 | 10 | 56*
CC(Oc1ccc(F)cc1)C(=O)Nc1ccc2nsnc2c1 (stereo unspecified) | 34* | -2 | -4 | 25
CCOc1ccc2cc3c(nc2c1)OC(=O)N(Cc1ccc(OC)cc1)C3 | 27 | 38* | 21 | 14
COc1ccc(-n2c(=O)c3ccc(C(=O)NCCc4ccccc4)cc3n(CC(=O)NCCC3=CCCCC3)c2=O)cc1 | 41* | 4 | 29 | 7
O=C(Nc1cccc(-c2noc(C3CCC3)n2)c1)C1CC(=O)N(c2ccccc2)C1 (stereo unspecified) | 60* | -1 | 0 | -5
c1ccc(-c2nc(CSc3nnc(C4CC4)n3-c3ccccc3)cs2)cc1 | 6 | 9 | 7 | 2
O=C(c1c(F)cccc1F)N1CCC(c2nc3c(nnn3Cc3ccc(F)cc3)c(=O)[nH]2)CC1 | -6 | 3 | -8 | -1
CCOC(=O)c1cccc(NC(=O)Cc2nc(-c3ccc(OC)cc3)no2)c1 | -9 | -4 | 0 | 8
COc1ccc(-c2nc(CNC(=O)c3ccccc3F)cs2)cc1 | 4 | 28 | 7 | 14
COc1ccc2cc3c(nc2c1)N(S(=O)(=O)c1ccccc1)CC3 | -4 | -32 | -18 | -12
CC(=O)Nc1ccc(NC(=O)c2cc(-c3cc(C)cc(C)c3O)n[nH]2)cc1 | 35* | 62* | 3 | 46*
